Data on eight sequences can be found in paper PMC8384837, “Expanding the binding specificity for RNA recognition by a PUF domain”.

Substitutions are numbered along the chain they refer to.

What all share (assay): yeast three-hybrid, YBZ-1, SC-Leu-His + 0.5 mM 3-AT, 4 days
Holding throughout (details): tags: N-Gal4 AD-HA kept; label: inside an RPR1-promoter hybrid RNA with tandem MS2 sites; ssRNA

One assay has as its target PUM1 PUF domain R5-LNS (Homo sapiens, UniProt Q14671 828-1176, C1007L;R1008N;Q1011S). In a few lines:
(§1)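 Each repeat of the Pumilio-1 PUF domain was randomized at its three base-contacting residues, and these libraries were co-expressed from a centromeric plasmid with matching RNA elements in strain YBZ-1. After four days on SC-Leu (input) or SC-Leu-His + 0.5 mM 3-AT (selection), the repeat regions were PCR-amplified and Illumina-sequenced. The interaction score compares variant frequency between input and selection as a log change, computed in log2 with a pseudocount of 1 for absent variants.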

The target of a further assay is T1, PUM1 PUF domain R6-GFR (Homo sapiens, UniProt Q14671 828-1176, N1043G;Y1044F;Q1047R).
T1 sequence: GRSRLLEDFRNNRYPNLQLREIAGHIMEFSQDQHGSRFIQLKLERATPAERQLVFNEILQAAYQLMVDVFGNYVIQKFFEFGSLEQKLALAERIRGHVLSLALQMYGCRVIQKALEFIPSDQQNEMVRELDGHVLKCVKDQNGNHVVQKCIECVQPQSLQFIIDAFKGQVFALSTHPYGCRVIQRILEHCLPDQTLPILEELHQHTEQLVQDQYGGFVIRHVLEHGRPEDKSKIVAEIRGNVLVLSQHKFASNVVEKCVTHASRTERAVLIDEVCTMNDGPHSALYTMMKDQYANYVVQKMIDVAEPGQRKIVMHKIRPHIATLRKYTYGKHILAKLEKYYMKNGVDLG
In a few lines: as §1

In a further assay the target is PUM1 PUF domain R1-KTQ (Homo sapiens, UniProt Q14671 828-1176, S863K;R864T). Put shortly:
as §1

For a further assay, the target named is T2, PUM1 PUF domain R6-LFA (Homo sapiens, UniProt Q14671 828-1176, N1043L;Y1044F;Q1047A).
T2 sequence: T1 sequence with G216L, R220A
Put shortly:
as §1

The target of another assay is PUM1 PUF domain R4-PWQ (Homo sapiens, UniProt Q14671 828-1176, N971P;H972W). In a few lines:
as §1

A further assay has as its target PUM1 PUF domain R4-FNG (Homo sapiens, UniProt Q14671 828-1176, N971F;H972N;Q975G). Put shortly: as §1
For another assay, the target named is PUM1 PUF domain R4-RHI (Homo sapiens, UniProt Q14671 828-1176, N971R;Q975I). In a few lines:
as §1

The target in the next assay is PUM1 PUF domain R1-KAN (Homo sapiens, UniProt Q14671 828-1176, S863K;R864A;Q867N). In a few lines:
as §1

In the next assay the target is PUM1 PUF domain R3-LFE (Homo sapiens, UniProt Q14671 828-1176, C935L;R936F;Q939E). Put shortly:
as §1

For a further assay, the target named is PUM1 PUF domain R3-RQS (Homo sapiens, UniProt Q14671 828-1176, C935R;R936Q;Q939S). Put shortly:
as §1

In the next assay the target is PUM1 PUF domain R2-RRA (Homo sapiens, UniProt Q14671 828-1176, N899R;Y900R;Q903A). Put shortly:
as §1

As to “GGCUAGAACUAGUGGAUCCCCCGGCGCCCGGCGGCUCGAGCCCGGGUAAGUGUUAAUAGUCUGCAUGCCGCCGGGCGCCAUGCCUGCAGGUCGACUCUAGAAAACAUG”, the binding signal with PUM1 PUF domain R5-LNS was 4.81 log2 enrichment (interaction score).

For the sequence “GGCUAGAACUAGUGGAUCCCCCGGCGCCCGGCGGCUCGAGCCCGGGUAAGUGCAAAUAGUCUGCAUGCCGCCGGGCGCCAUGCCUGCAGGUCGACUCUAGAAAACAUG”, the binding signal with PUM1 PUF domain R6-GFR is 6.98 log2 enrichment (interaction score). “GGCUAGAACUAGUGGAUCCCCCGGCGCCCGGCGGCUCGAGCCCGGGUAAGUGUAAAUUGUCUGCAUGCCGCCGGGCGCCAUGCCUGCAGGUCGACUCUAGAAAACAUG”: in the assay with PUM1 PUF domain R1-KTQ, the binding signal was 5.82 log2 enrichment (interaction score). For the sequence “GGCUAGAACUAGUGGAUCCCCCGGCGCCCGGCGGCUCGAGCCCGGGUAAGUGAAAAUAGUCUGCAUGCCGCCGGGCGCCAUGCCUGCAGGUCGACUCUAGAAAACAUG”, in the assay with PUM1 PUF domain R6-LFA, the binding signal was 6.15 log2 enrichment (interaction score). For “GGCUAGAACUAGUGGAUCCCCCGGCGCCCGGCGGCUCGAGCCCGGGUAAGUGUAUAUAGUCUGCAUGCCGCCGGGCGCCAUGCCUGCAGGUCGACUCUAGAAAACAUG”, the binding signal in the assay with PUM1 PUF domain R4-PWQ was 5.05 log2 enrichment (interaction score); in the assay with PUM1 PUF domain R4-FNG, 4.34 log2 enrichment (interaction score); with PUM1 PUF domain R4-RHI, 3.1 log2 enrichment (interaction score). On to “GGCUAGAACUAGUGGAUCCCCCGGCGCCCGGCGGCUCGAGCCCGGGUAAGUGUAAAUGGUCUGCAUGCCGCCGGGCGCCAUGCCUGCAGGUCGACUCUAGAAAACAUG”, for which the binding signal in the assay with PUM1 PUF domain R1-KAN was 2.46 log2 enrichment (interaction score). For the sequence “GGCUAGAACUAGUGGAUCCCCCGGCGCCCGGCGGCUCGAGCCCGGGUAAGUGUAAUUAGUCUGCAUGCCGCCGGGCGCCAUGCCUGCAGGUCGACUCUAGAAAACAUG”, the values for the binding signal with PUM1 PUF domain R3-LFE and with PUM1 PUF domain R3-RQS were 1.57 log2 enrichment (interaction score) and 4.09 log2 enrichment (interaction score), respectively. Regarding “GGCUAGAACUAGUGGAUCCCCCGGCGCCCGGCGGCUCGAGCCCGGGUAAGUGUAAAGAGUCUGCAUGCCGCCGGGCGCCAUGCCUGCAGGUCGACUCUAGAAAACAUG”, the binding signal with PUM1 PUF domain R2-RRA is 2.69 log2 enrichment (interaction score).
